Where “and” joins values, the source holds several entries; their conditions need not be identical. Equal values may be shown once. The source holds several records for some structures; these can differ, active in one and inactive in another. Calls of active or inactive are those of the source. The calls were made as follows: active = hit-call score of the fitted dose curve at least 0.9, where 1 is the maximum; inactive = score below 0.9.
How the values were obtained:
[1] = ATG_CRE_CIS: Attagene CIS-FACTORIAL HepG2 Assay for human cAMP Responsive Element (CRE) binding protein 3 (AID 2282926); conditions: HepG2 CRE cis-reporter, Attagene multiplexed mRNA; actives raise or lower the signal
Outline: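 Assay format: transient reporter transfection of HepG2, 24 h treatment, total RNA isolation with DNase I step. Reporter abundance read by fluorescence after PCR and capillary separation; DMSO-normalised gain or loss fitting.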

[2] = molecular target: CCAAT/enhancer-binding protein beta (Homo sapiens) (UniProt P17676); assay: ATG_C_EBP_CIS: Attagene CIS-FACTORIAL HepG2 Assay for human CCAAT/Enhancer Binding Protein (C/EBP) beta (AID 2282927); conditions: HepG2 Attagene cis-factorial transcription factor reporter; actives raise or lower the signal
Outline: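 HepG2 transiently transfected with multiplexed reporter units under cis-regulatory promoters reporting endogenous C/EBPb activity. After 24 h exposure, reporter mRNA assayed by RT-PCR, fluorescent labelling, HpaI digestion and capillary electrophoresis; bidirectional fitting versus DMSO.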

[3] = ATG_DR4_LXR_CIS: Attagene CIS-FACTORIAL HepG2 Assay for human Liver X Receptor (LXR), DR4 submotif (AID 2282929); conditions: HepG2 Attagene DR4 cis-reporter, mRNA transcription; actives raise or lower the signal
Outline: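 Fluorescence intensity of labelled reporter cDNA fragments, separated by capillary electrophoresis, gives the signal. HepG2 cells bearing cis-regulated reporter constructs were treated 24 h; activity fitted bidirectionally relative to DMSO negative control.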

[4] = molecular target: Aryl hydrocarbon receptor (Homo sapiens) (UniProt P35869); assay: ATG_Ahr_CIS: Attagene CIS-FACTORIAL HepG2 Assay for human Aryl Hydrocarbon Receptor (Ahr) (AID 2282930); conditions: HepG2 AhR cis-factorial reporter transcription; actives raise or lower the signal
Outline: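 HepG2 cells transiently transfected with cis-element-driven multiplexed reporter units; endogenous AhR activity read as reporter mRNA 24 h after dosing, via RT-PCR, 6-FAM labelling, HpaI digestion and capillary electrophoresis. Bidirectional fit relative to DMSO.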

[5] = ATG_AP_1_CIS: Attagene CIS-FACTORIAL HepG2 Assay for human Activator Protein 1 (AP-1) (AID 2282931); conditions: HepG2 Attagene cis-factorial AP-1 reporter mRNA; actives raise or lower the signal
Outline: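 Multiplexed HepG2 reporter assay, 24 h dosing. mRNA induction detected by RT-PCR plus capillary electrophoresis. Activity fitted in both directions against DMSO.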

[6] = ATG_AP_2_CIS: Attagene CIS-FACTORIAL HepG2 Assay for human Activator Protein 2 (AP-2) (AID 2282932); conditions: HepG2 AP-2 cis-reporter, Attagene transcription factor profiling; actives raise or lower the signal
Outline: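 Read-out: fluorescent reporter mRNA via RT-PCR and capillary electrophoresis, 24 h post-dose in transiently transfected HepG2. Endogenous factors drive cis-promoter reporters; gain or loss of signal fitted bidirectionally against DMSO.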

[7] = ATG_BRE_CIS: Attagene CIS-FACTORIAL HepG2 Assay for human Bone Morphogenetic Protein (BMP) Response Element (BRE) (AID 2282933); conditions: HepG2 BMP response element reporter, Attagene transcription factor profiling; actives raise or lower the signal
Outline: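 HepG2 cells transiently transfected with multiplexed cis-element reporter units were dosed with chemical for 24 h. Reporter mRNA was measured by RT-PCR with fluorescent labelling, HpaI digestion and capillary electrophoresis; bidirectional fitting relative to DMSO.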

[8] = molecular target: Transcription factor E2F1 (Homo sapiens) (UniProt Q01094); assay: ATG_E2F_CIS: Attagene CIS-FACTORIAL HepG2 Assay for human E2F Transcription Factor 1 (AID 2282935); conditions: HepG2 Attagene cis-reporter, E2F reporter RNA transcripts; actives raise or lower the signal
Outline: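 Transient MRTU transfection of HepG2; 24 h compound exposure; RNA → oligo(dT) RT → PCR → FAM label → HpaI cut → CE fluorescence. Gain/loss of signal fit against DMSO.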

[9] = ATG_E_Box_CIS: Attagene CIS-FACTORIAL HepG2 Assay for human Enhancer Box (E-box) (AID 2282936); conditions: HepG2 E-box cis-reporter transcription, actives raise or lower the signal
Outline: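 Transiently transfected HepG2, endogenous TF-driven reporters, 24 h dosing. Readout: RT-PCR plus capillary electrophoresis of fluorescent reporter fragments. Gain or loss of signal fitted bidirectionally against DMSO baseline.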

[10] = ATG_M_61_CIS: Attagene CIS-FACTORIAL HepG2 Assay for M61 Transcription Factor (Internal Marker) (AID 2282937); conditions: HepG2 Attagene CIS-FACTORIAL M61 internal marker reporter; actives raise or lower the signal
Outline: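 Endogenous transcription factor activity in HepG2 is read through transiently transfected cis-element reporter units. After 24 h dosing, RNA undergoes reverse transcription, PCR and primer extension with 6-FAM before capillary electrophoresis; DMSO-referenced bidirectional fit.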

[11] = ATG_EGR_CIS: Attagene CIS-FACTORIAL HepG2 Assay for human Early Growth Response 1 (EGR1) (AID 2282938); conditions: HepG2 Attagene CIS-FACTORIAL EGR reporter mRNA; actives raise or lower the signal
Outline: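 Activity is taken as induction or loss of reporter mRNA versus DMSO, fitted bidirectionally. Transcripts from cis-regulated reporter units in transiently transfected HepG2 were measured after 24 h by RT-PCR with capillary electrophoresis.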

[12] = ATG_M_19_CIS: Attagene CIS-FACTORIAL HepG2 Assay for M19 Transcription Factor (Internal Marker) (AID 2282939); conditions: HepG2 Attagene CIS-FACTORIAL M19 internal marker reporter; actives raise or lower the signal
Outline: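 HepG2 cells transiently transfected with cis-regulated multiple reporter transcription units were dosed for 24 h; reporter mRNA was quantified by RT-PCR, 6-FAM primer-extension labelling, HpaI digestion and capillary electrophoresis, with bidirectional fitting against DMSO baseline.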

[13] = ATG_Ets_CIS: Attagene CIS-FACTORIAL HepG2 Assay for human Erythroblast Transformation Specific (ETS) (AID 2282941); conditions: HepG2 ETS cis-reporter transcription, actives raise or lower the signal
Outline: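 RT-PCR/capillary electrophoresis fluorescence read-out of reporter mRNA; HepG2 transient multi-reporter transfection; 24 h compound exposure; gain or loss of signal fitted bidirectionally relative to DMSO.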

[14] = ATG_FoxO_CIS: Attagene CIS-FACTORIAL HepG2 Assay for human Forkhead box O (FoxO) (AID 2282943); conditions: HepG2 Attagene cis-reporter, FoxO element, mRNA; actives raise or lower the signal
Outline: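 HepG2 cells transiently transfected with cis-element-driven reporter units report endogenous FoxO activity. After 24 h chemical exposure, reporter mRNA quantified by RT-PCR, fluorescent labeling, HpaI digestion and capillary electrophoresis; bidirectional fit versus DMSO.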

[15] = ATG_GATA_CIS: Attagene CIS-FACTORIAL HepG2 Assay for human GATA Binding Protein (AID 2282944); conditions: HepG2 GATA cis-element reporter, Attagene multiplex mRNA; actives raise or lower the signal
Outline: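 HepG2 cells transiently transfected with multiplexed cis-element reporter units reflecting endogenous transcription factor activity; reporter mRNA measured after 24 h dosing by RT-PCR, 6-FAM labeling, HpaI digestion and capillary electrophoresis. Bidirectional fitting versus DMSO baseline.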

[16] = ATG_GLI_CIS: Attagene CIS-FACTORIAL HepG2 Assay for human Zinc Finger Protein GLI1 (AID 2282945); conditions: HepG2, Attagene cis-factorial reporter mRNA, GLI element; actives raise or lower the signal
Outline: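 Transiently transfected HepG2 cells report endogenous transcription factor activity via cis-element-driven reporter units. After 24 h compound exposure, reporter mRNA was measured by RT-PCR with capillary electrophoresis; bidirectional fitting against DMSO baseline.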

[17] = ATG_CMV_CIS: Attagene CIS-FACTORIAL HepG2 Assay for human CMV (Internal Marker) (AID 2282928); conditions: HepG2 CMV promoter reporter, transcription factor profiling; actives raise or lower the signal;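 also: endpoint acts as a background internal control marker rather than a target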
Outline: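 Readout: fluorescent reporter cDNA fragments separated by capillary electrophoresis after RT-PCR and HpaI cut. Cells: HepG2 carrying transfected cis-promoter reporter constructs, dosed 24 h. Endpoint serves as background internal-marker control, fit bidirectionally versus DMSO.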

[18] = molecular target: Retinoic acid receptor alpha (Homo sapiens) (UniProt P10276); assay: ATG_DR5_RAR_CIS: Attagene CIS-FACTORIAL HepG2 Assay for human Retinoic Acid Receptor Alpha (RARE), DR5 submotif (AID 2282934); conditions: HepG2 Attagene cis-factorial RARE DR5 reporter, mRNA; actives raise or lower the signal
Outline: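 HepG2 cells transiently transfected with multiplexed reporter units; DR5 cis-element drives reporter through endogenous transcription factors. After 24 h dosing, reporter mRNA quantified by RT-PCR, fluorescent labeling, HpaI digestion and capillary electrophoresis; bidirectional fitting versus DMSO.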

[19] = molecular target: Hepatocyte nuclear factor 3-beta (Homo sapiens) (UniProt Q9Y261); assay: ATG_FoxA2_CIS: Attagene CIS-FACTORIAL HepG2 Assay for human Forkhead box A2 (FOXA2) (AID 2282942); conditions: HepG2 cis-reporter transcription factor activity, 24 h; actives raise or lower the signal
Outline: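 Reporter transcript induction is measured by fluorescence after capillary electrophoresis of RT-PCR products from HepG2 cells exposed 24 h. Cis-regulated reporter units report endogenous factor activity; curves fitted both directions against DMSO.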

Measured: AC50

Chain of Retinoic acid receptor alpha (Homo sapiens) (P10276 whole entry, looked up): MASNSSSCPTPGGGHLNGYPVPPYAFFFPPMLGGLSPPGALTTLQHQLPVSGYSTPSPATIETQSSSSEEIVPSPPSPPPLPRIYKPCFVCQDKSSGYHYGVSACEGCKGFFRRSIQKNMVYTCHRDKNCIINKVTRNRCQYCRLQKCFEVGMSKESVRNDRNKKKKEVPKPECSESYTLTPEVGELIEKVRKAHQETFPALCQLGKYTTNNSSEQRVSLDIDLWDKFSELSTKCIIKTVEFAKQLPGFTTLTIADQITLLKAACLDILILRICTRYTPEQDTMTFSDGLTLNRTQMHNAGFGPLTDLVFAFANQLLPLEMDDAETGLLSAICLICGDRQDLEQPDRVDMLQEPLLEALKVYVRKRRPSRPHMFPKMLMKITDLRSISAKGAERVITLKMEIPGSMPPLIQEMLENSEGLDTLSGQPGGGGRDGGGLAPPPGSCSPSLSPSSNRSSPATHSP
Chain of CCAAT/enhancer-binding protein beta (Homo sapiens) (P17676 whole entry, looked up): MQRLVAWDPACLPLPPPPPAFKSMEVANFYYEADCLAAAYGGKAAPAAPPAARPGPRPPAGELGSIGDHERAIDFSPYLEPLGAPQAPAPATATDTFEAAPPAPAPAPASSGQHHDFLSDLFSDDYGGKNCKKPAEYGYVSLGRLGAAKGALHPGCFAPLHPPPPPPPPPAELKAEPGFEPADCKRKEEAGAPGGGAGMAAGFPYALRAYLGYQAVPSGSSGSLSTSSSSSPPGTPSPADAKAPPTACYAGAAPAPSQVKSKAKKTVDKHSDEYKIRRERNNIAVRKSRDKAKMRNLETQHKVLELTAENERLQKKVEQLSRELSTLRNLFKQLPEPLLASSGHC
Chain of Hepatocyte nuclear factor 3-beta (Homo sapiens) (Q9Y261 whole entry, looked up): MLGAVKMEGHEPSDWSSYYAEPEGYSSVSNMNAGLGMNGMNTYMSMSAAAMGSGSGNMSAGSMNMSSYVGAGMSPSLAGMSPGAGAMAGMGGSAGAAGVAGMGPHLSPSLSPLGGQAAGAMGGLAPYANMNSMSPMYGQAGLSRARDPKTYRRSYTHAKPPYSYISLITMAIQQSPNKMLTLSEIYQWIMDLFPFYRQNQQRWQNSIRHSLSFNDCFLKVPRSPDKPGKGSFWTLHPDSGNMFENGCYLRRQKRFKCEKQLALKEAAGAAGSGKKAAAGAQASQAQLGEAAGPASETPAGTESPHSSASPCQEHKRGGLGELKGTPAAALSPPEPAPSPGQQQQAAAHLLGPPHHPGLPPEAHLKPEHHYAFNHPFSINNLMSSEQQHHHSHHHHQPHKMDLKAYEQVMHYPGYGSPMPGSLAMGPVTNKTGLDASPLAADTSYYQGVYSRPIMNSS
Chain of Transcription factor E2F1 (Homo sapiens) (Q01094 whole entry, looked up): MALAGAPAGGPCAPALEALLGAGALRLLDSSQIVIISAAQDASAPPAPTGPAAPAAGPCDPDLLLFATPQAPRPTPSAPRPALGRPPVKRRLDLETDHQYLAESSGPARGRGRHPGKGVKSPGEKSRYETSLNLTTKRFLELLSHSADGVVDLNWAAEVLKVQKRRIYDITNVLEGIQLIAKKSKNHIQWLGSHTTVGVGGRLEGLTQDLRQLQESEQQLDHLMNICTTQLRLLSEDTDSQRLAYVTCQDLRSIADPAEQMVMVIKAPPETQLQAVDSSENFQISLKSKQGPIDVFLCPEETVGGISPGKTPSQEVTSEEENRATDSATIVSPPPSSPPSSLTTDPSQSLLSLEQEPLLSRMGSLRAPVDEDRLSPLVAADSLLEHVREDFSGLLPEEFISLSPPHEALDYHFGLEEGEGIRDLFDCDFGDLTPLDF
Chain of Aryl hydrocarbon receptor (Homo sapiens) (P35869 whole entry, looked up): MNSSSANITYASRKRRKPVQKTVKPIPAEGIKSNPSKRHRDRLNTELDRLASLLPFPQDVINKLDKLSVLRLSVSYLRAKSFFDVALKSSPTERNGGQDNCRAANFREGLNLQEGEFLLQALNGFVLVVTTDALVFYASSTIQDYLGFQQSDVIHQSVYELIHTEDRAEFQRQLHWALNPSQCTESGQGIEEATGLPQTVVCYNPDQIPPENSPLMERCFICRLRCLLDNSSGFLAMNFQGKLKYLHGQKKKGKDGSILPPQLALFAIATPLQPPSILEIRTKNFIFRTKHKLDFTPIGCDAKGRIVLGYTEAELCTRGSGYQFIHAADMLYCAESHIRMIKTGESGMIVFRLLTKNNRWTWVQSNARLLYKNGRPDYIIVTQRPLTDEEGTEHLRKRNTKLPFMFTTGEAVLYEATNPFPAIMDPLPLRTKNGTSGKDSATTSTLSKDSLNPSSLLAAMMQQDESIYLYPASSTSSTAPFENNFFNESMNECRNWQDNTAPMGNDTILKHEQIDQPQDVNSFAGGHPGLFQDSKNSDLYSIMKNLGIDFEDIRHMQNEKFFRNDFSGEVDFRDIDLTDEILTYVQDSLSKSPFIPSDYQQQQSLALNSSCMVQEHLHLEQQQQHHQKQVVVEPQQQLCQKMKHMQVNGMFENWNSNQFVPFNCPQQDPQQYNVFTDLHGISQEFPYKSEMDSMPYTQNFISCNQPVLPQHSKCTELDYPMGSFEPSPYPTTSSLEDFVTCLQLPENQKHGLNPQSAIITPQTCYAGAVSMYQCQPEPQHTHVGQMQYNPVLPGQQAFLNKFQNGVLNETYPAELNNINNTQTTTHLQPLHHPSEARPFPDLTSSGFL

CN(C)[C@@H]1C(=O)C(C(N)=O)=C(O)[C@@]2(O)C(=O)C3=C(O)c4c(O)cccc4[C@@](C)(O)[C@H]3[C@H](O)[C@@H]12
inactive: [1] | [2] | [3] | [4] | [5] | [6] | [7] | [8] | [9] | [10] | [11] | [12] | [13] | [14] | [15] | [16]
active: [4] 66.3 µM and 37.9 µM | [7] 71.1 µM

CCOC(=O)CC(SP(=O)(OC)OC)C(=O)OCC (stereo unspecified)
not listed: [7]
inactive: all other assays above

CNc1cnn(-c2cccc(C(F)(F)F)c2)c(=O)c1Cl
active: [1] 19.7 µM | [5] 29.5 µM | [7] 17.8 µM
not listed: [19]
inactive: all other assays above

CCOP(=O)(OCC)Oc1cc(C)nc(C(C)C)n1
not listed: [3] | [18] | [19]
inactive: all other assays above

COP(=O)(NC(C)=O)SC (stereo unspecified)
not listed: [3] | [7] | [18] | [19]
inactive: all other assays above

CCOP(=S)(OCC)Oc1ccc([N+](=O)[O-])cc1
active: [2] 13.5 µM | [4] 30.9 µM | [5] 82.6 µM
inactive: all other assays above

CNC(=O)ON=C(C)SC
not listed: [3] | [18]
inactive: all other assays above
